Assay results: PubChem BioAssay AID1347136 (National Center for Advancing Translational Sciences (NCATS), 2019)
Some of the results follow. Records with an inconclusive call do not appear. The source made the active and inactive calls. The call rests on the fitted dose curve; in most records, active means well fitted inhibition curve with a large enough effect; inconclusive means small, poorly fitted or top-dose-only effect; inactive means no such curve, though single readings can be large or run the other way.

Assay: qHTS of pediatric cancer cell lines to identify multiple opportunities for drug repurposing: Orthogonal 3D viability screen for SJ-GBM2 cells
Details: SJ-GBM2 3D spheroid viability, PI/Hoechst imaging, 72 h
Excerpt: Drug repurposing or repositioning has been offered as a strategy for drug development in oncology programs. This approach has special potential for childhood cancers and other rare or orphan diseases, where the expected return on new drug development has been a disincentive to pharmaceuticals. […] In this project we exploit the poly-pharmacology of drugs to discover new indications via phenotypic screening of a panel of 19 well-characterized cell lines derived from solid tumors seen in children and adolescents. The goal is to identify approved drugs with previously unrecognized anticancer properties that has the potential to reveal new mechanisms and biological processes involved in carcinogenesis or drug resistance. We employed a titration-based paradigm (quantitative high-throughput screening or qHTS), where all compounds were tested at multiple concentrations for their effect on cell viability. Concentration-response curves (CRCs) were derived directly from the primary screen, and both potency and efficacy values were used to identify compounds with robust bioactivity profiles. […] These two assays will be used to validate active compounds and assess the correlation of compound's potency in 2D vs 3D cultures on selected cell lines. Assay Submitter: Nathalia J. Martinez, National Center for Advancing Translational Sciences, National Institutes of Health, Rockville, MD, USA; email: natalia.martinez@nih.gov Shen, M et al. Quantitative high-throughput phenotypic screening of pediatric cancer cell lines identifies multiple opportunities for drug repurposing. Oncotarget 2017 Dec 19;9(4):4758-4772. PMID 29435139.
The cells were obtained from University of North Carolina (UNC), Pediatric Preclinical Testing Program (PPT), and Coriell Institute (CI). qHTS viability in 3D culture: Cells were assayed in phenol red-free growth media at a density of 1,000 cells/well, with the exception of Daoy, and SH-N-SH which were assayed at 1,500 cells/ well. Thirty muL of cells were dispensed into 384-well, ULA, round bottom plates (Corning) using a Multidrop dispenser. Plates were spun down at 1,000 rpm for 1 min and incubated at 37 degrees C, 5% CO2, under a humidified atmosphere for either 24 (Daoy) or 48 hours (all other cell lines) to allow spheroid formation. Ninety-two nanoliter of compounds and controls (neutral control DMSO or positive control bortezomib at final concentrations of 0.5 µM) were subsequently transferred via GNF Pintool. Plates were sealed using a breathable seal (Diversified Biotech, Dedham, MA) and incubated for 72 hours at 37 degrees C. Spheroid viability was first determined by high-content imaging using Hoechst 33342 and Propidium Iodide (PI, ThermoFisher Scientific), followed by addition of CellTiter-Glo 3D (Promega). Specifically, 3 µL/well of PBS containing a 1:500 dilution of both dyes was dispensed using Multidrop. Dyes were incubated for 1 hour before imaging using the Celigo Image Cytometer. Then, 20 µl of CellTiter-Glo 3D were added per well. Plates were incubated for 30 min at RT on a VWR microplate shaker (300 rpm) and analyzed for luminescence intensity using a ViewLux High-throughput CCD imager equipped with clear filters. Image analysis was done using the Celigo Tumorsphere 1+2+3 application software as previously described. Briefly, spheroids were first identified using bright-field image segmentation, and then the fluorescent intensities of PI and Hoechst 3342 were obtained using red (EX: 531/40 nm, EM: 629/53 nm) and blue (EX: 377/50 nm, EM: 470/22 nm) filters, respectively. The data were exported to Excel, and the average fluorescent intensities were used to calculate the ratio of PI over Hoechst, which was used to quantify viability. Percent activity based on neutral and positive control bortezomib was derived.

SMILES | Potency
CC1(C)O[C@@H]2C[C@@H]3[C@H]4C[C@@H](F)C5=CC(=O)C=C[C@]5(C)[C@@]4(F)[C@@H](O)C[C@]3(C)[C@]2(C(=O)CO)O1 | 574 nM (active)
COc1c(C)c2c(c(O)c1C/C=C(\C)CCC(=O)O)C(=O)OC2 | 722 nM (active)
CC[C@H]1CN2CCc3cc(OC)c(OC)cc3[C@@H]2C[C@@H]1C[C@H]1NCCc2cc(OC)c(OC)cc21 | 72.2 nM (active)
CC[C@]1(O)C[C@@H]2CN(CCc3c([nH]c4ccccc34)[C@@](C(=O)OC)(c3cc4c(cc3OC)N(C)[C@H]3[C@@](O)(C(=O)OC)[C@H](OC(C)=O)[C@]5(CC)C=CCN6CC[C@]43[C@@H]65)C2)C1 | 40.6 nM (active)
CC(NCc1ccc2c(c1)nc(NC(=O)c1ccc(-c3cn[nH]c3)s1)n2CC(C)(C)O)C(C)(C)C (stereo unspecified) | 162 nM (active)
COC(=O)Nc1nc2ccc(Sc3ccccc3)cc2[nH]1 | 574 nM (active)
